# Hit rate of the full screen: of about 4,400 compounds, about 390 (8.9%) showed an effect of 50% or more. The entries come from a sample that favours strong results as a whole.
# Tested on: Trypanosoma brucei
# Assay: DNDI: Inhibition of Human African Trypanosomiasis, SBRI 427, in vitro at 2 ug.mL-1
# Format: functional
row,SMILES,% inhibition [%]
1,c1ccc(Oc2ccc(NCc3coc(-c4cccc5ccccc45)n3)cc2)cc1,1
2,Cc1cc(C)cc(Oc2ccc(/C(=N/O)NC3CCCC3)cn2)c1,98
3,COc1ccc(CN/C(=N\O)c2cccnc2Oc2ccc(SC)c(C)c2)cc1,4
4,CCc1ccc(Oc2ccc(/C(=N/O)NCc3c(F)cccc3F)cn2)cc1,22
5,CCOc1ccc(-c2nc(CNCc3ccccc3C(F)(F)F)co2)cc1,1
6,CN(C)CCN(C)Cc1coc(-c2ccc(O)cc2)n1,7
7,Cc1ccc(C(C)NCc2coc(-c3cccc4ccccc34)n2)cc1 (stereo unspecified),-2
8,Cc1cc(C)cc(CN/C(=N\O)c2ccc(C)nc2OCc2ccccn2)c1,80
9,Cc1ccc(/C(=N/O)NCc2ccccc2F)c(Oc2cc(Cl)ccc2Cl)n1,81
10,C=CCN1CCN(/C(=N\O)c2ccc(C)nc2OCc2cccc(F)c2)CC1,3
11,C=CCc1ccc(Oc2cc(/C(=N/O)NCc3cccnc3)ccn2)c(OC)c1,3
12,O/N=C(\NCc1ccccn1)c1ccnc(Oc2cccc(F)c2)c1,-2
13,Cc1ncn(Cc2coc(-c3ccc(Br)cc3)n2)c1C=O,10
14,COc1ccc(CN/C(=N\O)c2cccnc2OCc2ccccc2)cc1,10
15,CCc1ccc(Oc2ncccc2/C(=N/O)NCc2ccccc2C)cc1,99
16,Cc1ccc(/C(=N/O)N2CCN(c3ccc(F)cc3)CC2)c(OCc2ccccc2F)n1,7
17,CCOc1ccc(Oc2cc(/C(=N/O)NC3CCC(C)CC3)ccn2)cc1 (stereo unspecified),25
18,CSc1ccc(Oc2nc(C)ccc2/C(=N/O)N2C(C)C=CC2C)cc1 (stereo unspecified),-5
19,Cc1cc(N2CCN(Cc3coc(-c4ccccc4Cl)n3)CC2)c2ccccc2n1,7
20,COC(CN(C)Cc1coc(-c2ccc(Br)cc2)n1)OC,4
21,CCCC(CCC)NCc1coc(-c2ccc(OCC)cc2)n1,99
22,Clc1ccc(-c2nc(CNC3CCc4ccccc43)co2)c(Cl)c1 (stereo unspecified),-4
23,CC1CC(N/C(=N\O)c2ccc(Oc3ccc4ccccc4c3)nc2)CC(C)(C)C1 (stereo unspecified),4

row,SMILES,% inhibition [%]
1,CC(C)c1ccc(Oc2ncccc2/C(N)=N/O)cc1,16
2,CCOc1ccccc1-c1nc(Cn2ncc3c2CCCC3)co1,12
3,COc1cccc(N2CCN(Cc3coc(-c4ccc(F)cc4)n3)CC2)c1,-1
4,O/N=C(/c1ccnc(Oc2ccc(F)c(Cl)c2)c1)N1CCCCC1,8
5,CCOc1ccccc1CN/C(=N\O)c1cccnc1Oc1ccc(C)c2c1CCC2,100
6,Brc1ccccc1-c1nc(CNCc2ccccc2)co1,11
7,CCOc1ccccc1CN/C(=N\O)c1ccc(Oc2ccc(Cl)cc2)nc1,1
8,CCOc1ccc(-c2nc(Cn3nc(N)cc3-c3ccccc3)co2)cc1,-17
9,CCOc1ccccc1CN/C(=N\O)c1ccc(C)nc1Oc1cc(Cl)ccc1Cl,26
10,CC(C)(C)CN/C(=N\O)c1cccnc1Oc1c(F)cccc1F,100
11,COCCN/C(=N\O)c1ccnc(Oc2ccc(SC)cc2)c1,-13
12,Cc1ccc(/C(=N/O)NC2CCCCC2)c(OCc2cccc(F)c2)n1,-9
13,CCCCCC(C)NCc1coc(-c2ccccc2OCC)n1 (stereo unspecified),99
14,CCOc1cccc(-c2nc(CNC(CC)c3ccccc3)co2)c1 (stereo unspecified),27
15,Cc1cccc(Oc2ncccc2/C(=N/O)N2CCOCC2)c1C,10
16,Cc1ccc(/C(=N/O)N2CCC(N(C)C)C2)c(Oc2ccc3ccccc3c2)n1 (stereo unspecified),20
17,O/N=C(\NCc1cc(F)cc(F)c1)c1ccc(Oc2c(F)c(F)cc(F)c2F)nc1,10
18,COc1cc(C)ccc1Oc1nc(C)ccc1/C(=N/O)NCc1cc(C)cc(C)c1,98
19,Cc1cc(C)n(/C(=N\O)c2ccnc(Oc3cccc4c3CCCC4)c2)n1,57
20,C=CCN1CCN(/C(=N\O)c2ccc(C)nc2Oc2ccc(C)cc2C)CC1,14
21,CCOc1ccc(Oc2cc(/C(=N/O)NCc3ccccc3OC)ccn2)cc1,0
22,CCC(CC)NCc1coc(-c2ccccc2Cl)n1,-8
23,CC1CC(C)CN(/C(=N\O)c2cccnc2Oc2c(F)cccc2F)C1 (stereo unspecified),28

row,SMILES,% inhibition [%]
1,CCOc1ccccc1-c1nc(CNC23C[C@H]4C[C@@H](C2)C[C@@H](C3)C4)co1,9
2,O/N=C(\NC1CCCCC1)c1ccnc(Oc2ccc(Cl)cc2)c1,99
3,CCOc1ccccc1-c1nc(Cn2nc(N)cc2C)co1,5
4,CSCCN/C(=N\O)c1cccnc1Oc1cccc2ccccc12,11
5,Clc1ccccc1-c1nc(CNCCN2CCOCC2)co1,2
6,Cc1ccccc1-c1nc(CNC2CCCCCC2)co1,61
7,O/N=C(\NC1CCCC1)c1ccnc(Oc2ccc(F)c(Cl)c2)c1,96
8,Cc1ccc(-c2nc(CNC[C@@H]3CC[C@H]4C[C@@H]3C4(C)C)co2)cc1,99
9,Cc1ccc(/C(=N/O)N(C)c2ccccc2)c(Oc2ccc(Cl)cc2)n1,22
10,CC1CC(N/C(=N\O)c2cccnc2Oc2ccc(F)c(Cl)c2)CC(C)(C)C1 (stereo unspecified),100
11,c1ccc(C(c2ccccc2)N2CCN(Cc3coc(-c4ccco4)n3)CC2)cc1,0
12,O/N=C(/c1ccnc(Oc2cccc3c2CCCC3)c1)N1CCSCC1,91
13,CCCCN(C)Cc1coc(-c2cccc3ccccc23)n1,16
14,COC(=O)C1CCN(Cc2coc(-c3cccc(F)c3)n2)CC1,6
15,CC(C)COc1ncccc1/C(=N/O)NC1CCC(C)CC1 (stereo unspecified),83
16,Fc1ccc(-c2nc(CN3CCC(N4CCCCC4)CC3)co2)cc1,4
17,CC(C)COc1ncccc1/C(=N/O)NC1CCc2ccccc21 (stereo unspecified),-11
18,Cc1cc(C)cc(Oc2ccc(/C(=N/O)NCc3ccccc3)cn2)c1,-3
19,O/N=C(\NC1CCCC1)c1cccnc1Oc1c(F)cccc1F,100
20,CCC(NCc1coc(-c2cccs2)n1)c1ccccc1 (stereo unspecified),-5
21,CCc1nccn1Cc1coc(-c2ccc(Cl)cc2Cl)n1,22
22,COCC(C)N/C(=N\O)c1ccnc(Oc2cccc(F)c2)c1 (stereo unspecified),8
23,CSc1ccc(Oc2nc(C)ccc2/C(=N/O)N(C)c2ccccc2)cc1C,5

row,SMILES,% inhibition [%]
1,CSCCN/C(=N\O)c1ccc(Oc2ccc(Cl)cc2)nc1,-6
2,O/N=C(\NCc1cccs1)c1ccc(Oc2cccc3c2CCCC3)nc1,4
3,CC(C)c1ccc(N/C(=N\O)c2ccc(Oc3ccc(-n4ccnc4)cc3)nc2)cc1,11
4,C#CCN(C)Cc1coc(-c2ccc(C)cc2)n1,-1
5,Cc1ccc(/C(=N/O)NCC(C)C)c(Oc2cccc(F)c2)n1,79
6,COCC(C)N/C(=N\O)c1ccc(C)nc1OCc1ccccc1C (stereo unspecified),8
7,Cc1cc(C)cc(CN/C(=N\O)c2cccnc2Oc2ccc(Cl)cc2)c1,31
8,Cc1ccc(-c2nc(CN3CC[C@@H]4CCCC[C@@H]4C3)co2)cc1,-5
9,CC(C)c1ccc(N/C(=N\O)c2ccnc(Oc3ccc(F)c(F)c3)c2)cc1,22
10,CN(Cc1cccnc1)Cc1coc(-c2cccc(F)c2)n1,-1
11,CSc1ccccc1Oc1ncccc1/C(=N/O)Nc1ccccc1,71
12,CCOc1ccccc1-c1nc(CN(CC)Cc2ccncc2)co1,12
13,CC1CCC(C)N1/C(=N\O)c1cccnc1OCC(C)(C)C (stereo unspecified),93
14,O/N=C(\NCc1ccccc1F)c1ccc(Oc2ccc(Cl)cc2)nc1,-6
15,CCCN/C(=N\O)c1cccnc1Oc1ccccc1OCc1ccccc1,-7
16,O/N=C(/c1ccc(Oc2ccc(Cl)cc2)nc1)N1CCC2CCCCC2C1 (stereo unspecified),99
17,CSc1ccc(Oc2nc(C)ccc2/C(=N/O)NC2CCc3ccccc32)cc1C (stereo unspecified),21
18,O/N=C(\NC1CC1)c1cccnc1Oc1ccccc1F,78
19,COc1ccc(Oc2nc(C)ccc2/C(=N/O)NCCN(C)C)cc1,0
20,COc1ccc(Oc2ncccc2/C(=N/O)NC(C)C)cc1,4
21,Cc1ccc(/C(N)=N/O)c(Oc2ccc(C(C)C)cc2)n1,31
22,Cc1ccc(Oc2ccc(/C(=N/O)NC3CC3)cn2)c(C)c1,26
23,CCN(Cc1coc(-c2ccc(F)cc2)n1)c1ccc2c(c1)OCO2,-2

row,SMILES,% inhibition [%]
1,C=CCc1ccc(Oc2ccc(/C(=N/O)NCc3ccc(OC)cc3)cn2)c(OC)c1,10
2,COc1cc(C)ccc1Oc1nc(C)ccc1/C(=N/O)NCc1ccccc1,99
3,Brc1ccc(-c2nc(CNCCCN3CCOCC3)co2)cc1,-12
4,O/N=C(/c1ccc(Oc2cc(Cl)ccc2Cl)nc1)N1CCN(C2CCCC2)CC1,22
5,Cc1ccc(Oc2cc(/C(=N/O)NC3CCCC3)ccn2)c2c1CCC2,11
6,COc1ccccc1CN/C(=N\O)c1cccnc1Oc1cccc(C)c1C,7
7,CSc1ccccc1Oc1ncccc1/C(=N/O)NCc1cccs1,28
8,CCCN(Cc1coc(-c2cccs2)n1)CC1CC1,0
9,CCc1nccn1Cc1coc(-c2cc(OC)c(OC)c(OC)c2)n1,9
10,Cc1ccc2cccc(Oc3ccc(/C(=N/O)n4cccn4)cn3)c2n1,4
11,COc1ccc(CN/C(=N\O)c2ccc(Oc3cc(C)cc(C(C)C)c3)nc2)cc1,28
12,Cc1cc(C)cc(Oc2nc(C)ccc2/C(=N/O)Nc2ccc(C(C)C)cc2)c1,0
13,CC1CCCN1/C(=N\O)c1ccc(Oc2ccc3oc4ccccc4c3c2)nc1 (stereo unspecified),-6
14,CCOC(=O)C1CCCCN1Cc1coc(-c2cccc(OCC)c2)n1 (stereo unspecified),2
15,CCN(Cc1coc(-c2ccccc2Cl)n1)c1cccc2ccccc12,-6
16,O/N=C(\NC1CCc2ccccc21)c1cccnc1Oc1ccc2ccccc2c1 (stereo unspecified),97
17,CC(C)c1ccc(NCc2coc(-c3ccc(F)cc3)n2)cc1,7
18,Clc1ccc(-c2nc(Cn3ccnc3)co2)c(Cl)c1,5
19,COc1ccccc1CCNCc1coc(-c2cccc3ccccc23)n1,43

# Source: ChEMBL document CHEMBL1857833, “Screening and optimization of specific chemical series against human African Trypanosomiasis (HAT)”
